# A selection: hits, their analogues and other compounds. The true share with any hit is near 3.5%.
# Pf apPOL inh = Pf-apPOL DNA polymerase inhibition | inhibition, % at 10 µM | AID 1794808 | Recombinant Pf-apPOL, molecular beacon fluorescence, 1.5 h | hit rate 0.25% among 210,000
# mHTT-CaM PPI inh = disrupts binding of mutant huntingtin to calmodulin. AlphaScreen His-mHTT/GST-CaM binding, luminescence. hit rate 3.6% among 190,000. inhibition, % at 15 µM;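 further: 0% = both proteins with DMSO and 100% = one protein alone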
# Starred values were filed as active, the others as inactive; · = no result given; ! = not confirmed by another sample. No stated cut-off is given here; in the data, active means inhibition above about 50%; inactive means the rest.
SMILES,Pf apPOL inh,mHTT-CaM PPI inh
COc1ccccc1C1C2=C(CC(C)(C)CC2=O)Nc2nc(C(F)(F)F)nn21 (stereo not drawn),-3.8,-3.0
COc1ccc(-c2[nH]ncc2-c2ccc(F)cc2)c(O)c1,-6.2,38.7
COc1cc2c(cc1OC)C(C(=O)NCCN(C)C)C(c1ccccc1F)N(C)C2=O (stereo not drawn),2.7,-6.0
CC(C)C[C@@H](CO)N1CCN(CCc2ccccc2)CCC1=O,-0.9,8.5
Cc1ccc(NC(=O)CSc2nc3n(n2)C(=O)C(=O)N3)cc1,93.6*,3.0
O=C(Cc1c[nH]c2ccccc12)N1CCC(c2nc(C3CC3)no2)C1 (stereo not drawn),2.1,12.0
CC1CN(C(=O)Nc2ccc(Cl)cc2)c2cc(Cl)ccc2O1 (stereo not drawn),-4.1,-15.0
COCCNC(=O)c1ccc(C(C)C)cc1,67.4*,0.1
CCn1cc(-c2nc(C)c(C(=O)Nc3ccc(C)cc3)s2)c2cccnc21,2.0,-13.5
COCCn1cc2c3c(cccc31)CN(C(=O)c1ccc(F)cc1)CC2,-0.9,64.2*
O=C(Nc1nnc2ccccn12)c1ccccc1C(F)(F)F,-7.9,9.5
COc1ccc(NC(=O)C(C)N(c2ccccc2)S(C)(=O)=O)c(OC)c1 (stereo not drawn),6.9,2.0
O=C1OC(c2ccc(Cl)cc2)=N/C1=C\C=C\c1ccco1,3.8,68.0*
COc1ccc(C(=O)NC2CCN(c3nnc4ccc(C(F)(F)F)cn34)CC2)cc1,-1.2,-1.9
c1ccc(-c2n[nH]c(C3CCCN3C3CCCC3)n2)cc1 (stereo not drawn),-4.3,4.9
O=c1oc(/C=C/c2ccc([N+](=O)[O-])cc2)nc2ccc(Br)cc12,-8.9,3.0
Cc1ccc(NC(=O)c2cnc(-c3ccccc3)nc2-c2ccncc2)cc1F,-0.4,0.4
Cc1cc(C2CCCCC2)ccc1O,-2.4,2.6
CC1=C(C(=O)Nc2ccccc2F)C(c2ccc(Cl)cc2)C2=C(CC(C)(C)CC2=O)N1 (stereo not drawn),-3.3,-17.0
Oc1cccc(CN2CCCn3cccc3C2c2ccc(F)cc2)c1O (stereo not drawn),2.5,98.3*
CCc1c(C)c(C#N)c2nc3ccccc3n2c1NCCC(C)C,-2.2,-14.0
CCc1cc(-c2[nH]ncc2Oc2ccc(Cl)cc2)c(O)cc1O,-0.3,100.3*
COc1ccc2ncc(C#N)c(N3CCC(C(=O)NCc4ccc(F)cc4)CC3)c2c1,-1.7,1.2
CCc1ccc(NC(=O)N2CCc3nc(-c4ccc(OC)cc4)ncc3C2)cc1,8.1,-10.7
O=C(Oc1c(Cl)cc(Cl)cc1C=Nc1cccc(C(F)(F)F)c1)c1ccccc1,15.0,·
SMILES,Pf apPOL inh,mHTT-CaM PPI inh
O=C(Nc1cccc(F)c1)C1CCCN(C(=O)c2ccccc2F)C1 (stereo not drawn),-7.5,29.8
CCn1c2c(c3ccccc31)CN(C(=O)c1ccc(C#N)cc1)CC2,-4.1,54.3*
O=C(c1ccc(F)cc1)N1CCCC(c2ccnc(Nc3cccc(F)c3)n2)C1 (stereo not drawn),0.4,80.9*
Cc1ccc(Cl)cc1NC(=O)CN(C)S(=O)(=O)c1ccc2[nH]c3c(c2c1)CCCC3,-1.9,42.3
O=C(CCCl)Nc1c(-c2cccc(F)c2)nc2ccccn12,-0.8,26.1
CC1(O)NC(C(C#N)C#N)=C(C#N)C(c2ccc(F)cc2)C1[n+]1ccccc1 (stereo not drawn),-2.2,0.0
CCn1cc(/C=C2\C(=O)NC(=O)N(c3ccc(F)cc3)C2=O)c2ccccc21,-4.0,8.0
Cn1cc([N+](=O)[O-])c(C(=O)Nc2cc(Cl)ccc2Cl)n1,-4.5,-2.0
O=C(CSc1nnc(-c2cccs2)o1)c1ccc(Br)cc1,-1.2,·
CCc1ccc(NC(=O)N2CCC(n3cnc4ccc(F)cc4c3=O)CC2)cc1,-13.5,-2.6
O=C1C2C(c3cccc(/C=C/c4ccccc4)c3)CC=CC2C(c2ccc3ccccc3c2)N1Cc1ccccc1 (stereo not drawn),-5.1,-5.7
Cc1ccc(C(=O)N2N=C(c3ccc(Cl)cc3)CC2(O)C(F)(F)F)cc1 (stereo not drawn),-4.3,35.0
O=C(c1c[nH]c2ccccc12)N1CCC2(CC1)NC(=O)N(Cc1ccc(Cl)cc1)C2=O,0.8,89.7*
COc1ccc(C=C2Oc3c(ccc4c3CN(CCN3CCOCC3)CO4)C2=O)c(OC)c1,-36.4,54.9*
COc1ccc(-c2c3c(=O)n(C)c(=O)n(C)c3cn2C)cc1,89.8*,3.0
Cc1ccc(CC(=O)N2CCCC2COc2ccc(C(=O)N3CCCC3)cc2)cc1 (stereo not drawn),2.0,-0.8
C=CCc1c(C)c(C#N)c2nc3ccccc3n2c1NCCCN(CC)CC,-74.3,-6.0
O=C(Nc1ccccc1Cl)c1cnc(-c2ccccc2)nc1-c1ccncc1,-3.3,-2.4
CCC(C)NC(=O)C1CCN(Cc2c(C)n(CC)c3ccccc23)CC1 (stereo not drawn),4.2,-8.6
COc1ccccc1NC(=O)c1cccc(N2CCNC(c3ccccc3)C2)n1 (stereo not drawn),-8.7,71.9*
C=CC(=O)Nc1ccc(-c2nc3ccc(NC(=O)C=C)cc3[nH]2)cc1,5.6,1.0
COc1cc(OC)c(NC(=O)N2CCN(c3cc(-n4cccn4)ncn3)CC2)cc1Cl,-7.3,35.5
Clc1ccc(Nc2ncnc3c2cnn3Cc2ccccc2)cc1,-2.2,-4.0
Cc1ccccc1C(=O)Nc1cccc(N=Cc2cc([N+](=O)[O-])cc([N+](=O)[O-])c2O)c1,-1.3,48.0
COc1ccc(Nc2nc(NN)nc(OCC(F)(F)F)n2)cc1,·,92.4*
SMILES,Pf apPOL inh,mHTT-CaM PPI inh
COc1ccc(C(=O)Nc2c3c(nn2C(C)(C)C)CSC3)cc1,-1.6,23.0
COC(=O)c1ccccc1NC(=O)c1nc(-c2cccc(F)c2)n2c1CCCCC2,1.3,3.0
OC(C#Cc1ccccc1)c1ccco1 (stereo not drawn),70.4*,99.9*
CCN(CC)c1ccc(NC(=O)Cc2ccccc2)cc1,0.2,38.7
Cc1cc(N2CCN(C)CC2)nc2ccc(NC(=O)/C=C/c3ccc4c(c3)OCO4)cc12,-3.1,51.0*
COc1ccc(-c2c(C(F)(F)F)oc3cc(O)cc(O)c3c2=O)cc1,-3.4,41.8
O=C(Nc1nnc(N=Cc2cccs2)s1)c1cc([N+](=O)[O-])cc([N+](=O)[O-])c1,-5.0,-2.0
CC(=O)c1cccc(NC(=O)c2cc3c(n2C)CCN(Cc2cccc(F)c2)C3)c1,-1.5,59.6*
Cn1c(=O)c(Cc2ccc(F)c(F)c2)nc2ccccc21,1.0,-11.0
COc1ccc(/C=C(\C#N)c2[nH]nc(N)c2C#N)cc1Br,-0.4,69.2*
CC[C@@H]1CC=C[C@H]2[C@H]1C(=O)N(Cc1ccccc1)[C@H]2c1ccoc1,-0.7,84.8*
CSc1ccc(CN2CC(c3nc(C)no3)C2)cc1,-6.5,-18.4
CCCCN(CC)S(=O)(=O)c1ccc(F)c(C(=O)Nc2ccc(Br)cc2F)c1,3.0,-4.0
COc1ccc(C2C=C(c3cccc(NC(C)=O)c3)Nc3ncnn32)c(OC)c1 (stereo not drawn),83.0*,4.0
CCOc1ccc(C(=O)N2CCc3cc(OC)c(OC)cc3C2COc2ccccc2OC)cc1 (stereo not drawn),1.4,73.2*
O=[N+]([O-])c1ccc(-c2csc(Nc3ccc(Oc4ccccc4)cc3)n2)cc1,-1.5,59.8*
Cn1cc2c(c1-c1ccccc1)c(=O)n(C)c(=O)n2C,-3.7,-1.0
COc1ccc(Cl)cc1C(=O)Nc1ccc(F)cc1,1.4,-8.1
O=C(c1ccccc1)C1CN(Cc2ccccc2)CCC1(O)c1ccccc1 (stereo not drawn),-0.8,70.4*

# Screening results (PubChem)
